Some test systems named below: T-47D breast; BT-549 breast; MDA-MB-435 melanoma; SW-620 colon; MCF7 breast; HCT-116 colon; HCC-2998 colon; KM12 colon.
Holding throughout (experiment): NCI-60 one-dose screen, 48 h (100 = growth as untreated, 0 = no growth, -100 = all killed)
Holding throughout (conditions): 10 µM unless noted

Compounds without any hit were thinned out: in the full panel of roughly 83,000, 20% have a hit.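 Each cell line was grown in a 96-well plate and treated with one concentration of compound for 48 hours. Values below 10 were considered active.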 A number with no mark means an inactive call. Activity calls are given as the source filed them.

As to `COc1ccc(/C(C)=N/NC(=O)CSc2nc3ccccc3c(=O)n2Cc2ccc(S(N)(=O)=O)cc2)c(OC)c1`, the growth in the experiment on T-47D breast was 95.6%; with BT-549 breast, 104%; in the experiment with MDA-MB-435 melanoma, 102%; in the experiment with SW-620 colon it was 102%; in the experiment with MCF7 breast, 90.7%; in the experiment with HCT-116 colon, 102%. In the experiment with HCC-2998 colon, the growth is 115%.
As to `C=C1C(=O)O[C@H]2[C@H]1CC/C(COC(=O)CCCc1c[nH]c3ccccc13)=C\CC[C@@]1(C)O[C@@H]21`, the growth was 57.3% in the experiment on T-47D breast; 41.1% in the experiment with BT-549 breast; 60.3% with MDA-MB-435 melanoma; 24.9% in the experiment with SW-620 colon; 11% in the experiment on MCF7 breast; -77.5% (active) in the experiment with HCT-116 colon. Besides, the growth in the experiment on HCC-2998 colon is 102%; with KM12 colon, 85.7%.
Regarding `CC1=NNC(=O)C1CCC(=O)N/N=C(\C)c1ccc2ccccc2c1` (configuration not stated), the growth in the experiment on T-47D breast was 146%; with BT-549 breast, 118%; in the experiment with MDA-MB-435 melanoma it was 86.5%; with SW-620 colon, 103%; in the experiment on MCF7 breast, 98.9%; in the experiment on HCT-116 colon it was 92.7%. The growth in the experiment with HCC-2998 colon is 107%; in the experiment on KM12 colon it was 98.9%.
Consider `CN1CCN(CCCOc2ccc3ncnc(Nc4ccc(Oc5cccc(C(F)(F)F)c5)c(Cl)c4)c3c2)CC1`, for which the growth in the experiment with T-47D breast was 19.2%; in the experiment with BT-549 breast, 69.9%; in the experiment on MDA-MB-435 melanoma, -82% (active); in the experiment on SW-620 colon it was -71.6% (active); in the experiment with MCF7 breast, -28.7% (active); in the experiment with HCT-116 colon, -62% (active). The growth in the experiment with HCC-2998 colon was -66.2% (active).
In the case of `C[C@]12C[C@H]1CC[C@]1(C)[C@@H]2CC[C@@]23C[C@H](CC[C@H]21)[C@@](O)(CO)C3`, the growth in the experiment on T-47D breast is 90.7%; in the experiment on BT-549 breast, 77%; in the experiment with MDA-MB-435 melanoma it was 59.1%; in the experiment on SW-620 colon, 109%; with MCF7 breast, 97.8%; in the experiment on HCT-116 colon it was -71.4% (active). Besides, the growth with HCC-2998 colon was 103%.
On to `Nc1nnc2cc(Cl)ccc2n1`, for which the growth in the experiment on T-47D breast is 93.1%; in the experiment with BT-549 breast, 114%; in the experiment with MDA-MB-435 melanoma it was 106%; in the experiment with SW-620 colon, 96.5%; with MCF7 breast it was 88.7%; with HCT-116 colon, 101%. Also, the growth in the experiment with HCC-2998 colon is 110%; in the experiment on KM12 colon, 97%.
In the case of `Clc1ccc(N2N=C(c3cccc(Nc4ccncc4)c3)CC2c2ccc3c(c2)OCO3)cc1` (configuration not stated), the growth in the experiment with T-47D breast is 82.2%; in the experiment with BT-549 breast, 87.1%; in the experiment on MDA-MB-435 melanoma, -77.6% (active); in the experiment on SW-620 colon, -78.6% (active); in the experiment with MCF7 breast, -17.4% (active); in the experiment on HCT-116 colon, 18.4%. Also, the growth in the experiment on HCC-2998 colon is 1.72% (active).
`Cc1ccc(C2CC(c3cccc(Nc4ccncc4)c3)=NN2c2ccccc2)cc1` (configuration not stated): the growth in the experiment on T-47D breast is -58.2% (active); in the experiment with BT-549 breast, 81.2%; in the experiment on MDA-MB-435 melanoma it was -89.5% (active); in the experiment with SW-620 colon it was -62.7% (active); with MCF7 breast, -92% (active); with HCT-116 colon it was -78% (active). In addition, in the experiment with HCC-2998 colon, the growth is -92.2% (active).
As for `O=C(CN1CCOCC1)Nc1ccc2ncnc(Nc3ccc(Oc4cccc(F)c4)c(Cl)c3)c2c1`, the growth in the experiment on T-47D breast was 23.9%; in the experiment on BT-549 breast, 86.2%; with MDA-MB-435 melanoma it was 85.4%; in the experiment on SW-620 colon, 100%; with MCF7 breast, 71.1%; in the experiment on HCT-116 colon, 73.5%. The growth with HCC-2998 colon was 101%.
For the compound `COc1ccc(NC(=O)c2sc3nc(C)c(C(=O)CCc4cccc(OC)c4)cc3c2N)cc1`, the growth in the experiment with T-47D breast is 67.6%; with BT-549 breast, 79.6%; with MDA-MB-435 melanoma it was -10.4% (active); with SW-620 colon it was 64.7%; in the experiment on MCF7 breast, 16.5%; with HCT-116 colon it was 45.6%. Also, the figures for the growth with HCC-2998 colon and with KM12 colon were 56% and 56.1%, respectively.
`COc1ccc(CC(C)=C(c2ccc(OCCN(C)C)cc2)c2ccc(OCCN(C)C)cc2)cc1`: the growth in the experiment on T-47D breast was 84.5%; in the experiment with BT-549 breast it was 78.3%; with MDA-MB-435 melanoma it was 61.9%; in the experiment with SW-620 colon it was 48.1%; in the experiment with MCF7 breast it was 69.7%; with HCT-116 colon, 22%.
With `CN(C)C(=O)OCc1nc2c(N3CCOCC3)nc(-c3ccccc3)nc2n1C`, the growth is -50.3% (active) in the experiment on T-47D breast; -31.1% (active) with BT-549 breast; -89.1% (active) in the experiment on MDA-MB-435 melanoma; -77.7% (active) in the experiment with SW-620 colon; -60% (active) in the experiment on MCF7 breast; -56.6% (active) with HCT-116 colon. In addition, in the experiment on HCC-2998 colon, the growth was -78.3% (active).
With `COc1cc(-c2cc(=O)oc3cc(O)ccc23)cc(OC)c1OC`, the growth in the experiment on T-47D breast was 83.5%; in the experiment with BT-549 breast, 97.4%; in the experiment with MDA-MB-435 melanoma, 100%; in the experiment with SW-620 colon, 96%; with MCF7 breast, 94%; in the experiment on HCT-116 colon, 86.5%. Moreover, the growth in the experiment with HCC-2998 colon is 100%.
`COc1ccc(NC(=O)c2sc3nc(C)c(C(=O)c4ccc(OC)cc4)cc3c2N)cc1`: the growth was 59.6% in the experiment with T-47D breast; 49.1% in the experiment with BT-549 breast; -26.2% (active) in the experiment with MDA-MB-435 melanoma; 34.9% with SW-620 colon; 25.3% in the experiment with MCF7 breast; 21.8% in the experiment on HCT-116 colon.
Consider `CC1(C)CC[C@]2(C(=O)NCC#CCN3CCOCC3)CC[C@]3(C)C(=CC[C@@H]4[C@@]5(C)Cc6c([nH]c7ccccc67)C(C)(C)[C@@H]5CC[C@]43C)[C@@H]2C1`, for which the growth is 75.2% in the experiment on T-47D breast; 101% in the experiment on BT-549 breast; 83.1% in the experiment with MDA-MB-435 melanoma; 103% in the experiment with SW-620 colon; 81.1% in the experiment with MCF7 breast; 73.9% in the experiment on HCT-116 colon. Also, the growth in the experiment on HCC-2998 colon was 105%.
In the case of `c1ccc(C2CC(c3cccc(Nc4ccncc4)c3)=NN2c2ccccc2)cc1` (configuration not stated), the growth in the experiment on T-47D breast is 92.1%; in the experiment with BT-549 breast, 92.7%; in the experiment with MDA-MB-435 melanoma, 15.3%; in the experiment on SW-620 colon, -44.4% (active); in the experiment on MCF7 breast, 14.4%; in the experiment with HCT-116 colon it was -67.1% (active). For the same compound, the growth in the experiment with HCC-2998 colon is 3.07% (active); with KM12 colon, 44.7%.
As to `COc1ccc(C2=NN(C(C)=O)C(c3cn(Cc4ccc(Cl)cc4)c4ccccc34)C2)cc1` (configuration not stated), the growth with T-47D breast was 51.8%; with BT-549 breast it was 97.1%; in the experiment with MDA-MB-435 melanoma, 96.5%; with SW-620 colon it was 98.2%; in the experiment on MCF7 breast, 84.5%; in the experiment with HCT-116 colon, 86.3%. In the experiment on HCC-2998 colon, the growth was 95.5%.

For the origin of these results see PubChem BioAssay (NCI).
